Screens: PubChem BioAssay, National Center for Advancing Translational Sciences (NCATS)
A selection: hits, their analogues and other compounds. The true share with any hit is near 10%.
SARS PLP yeast: SARS-CoV PLP inhibition in yeast; Potency, µM (series often up to 32.9 µM), for the others: at the highest dose activity, positive = growth rescue, actives largely listed as activators; 0.19% of 330,000 active; S. cerevisiae expressing SARS-CoV PLpro, growth rescue; note: 0% is about no effect; nearly all actives have a fitted effect of over 55% in size
Pf growth 96h: inhibits malaria parasite growth, 96 h. P. falciparum luciferase reporter growth, 96 h. Potency, µM (doses to about 28.7 µM), for the others: at the top dose activity change, negative = inhibition, hits mostly inhibitors. 6.9% of 320,000 active. AID 504834; active = well fitted inhibition curve with a large enough effect; inconclusive = small, poorly fitted or top-dose-only effect, or another doubt; inactive = no such curve, though single readings can be large or run the other way; note: % is set by controls: 0 for no effect and ±100 for the full control effect
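Plates of compound plus infected erythrocytes (2% hematocrit, 0.05% parasitemia final) incubate 96 hours, 37 C, 5% CO2. Detection reagent added; reduced luminescence from the parasites' luciferase reporter flags inhibition.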
Pf growth 48h: inhibits P. falciparum growth in the first generation, 48 h; P. falciparum luciferase growth in erythrocytes, 48 h; Potency, µM (top dose mostly 28.7 µM), for inactives: at the highest dose activity change, negative = inhibition, hits mostly inhibitors; 5.9% of 310,000 active; AID 504832; active = well fitted inhibition curve with a large enough effect; inconclusive = small, poorly fitted or top-dose-only effect, or another doubt; inactive = no such curve, though single readings can be large or run the other way; note: % is set by controls: 0 for no effect and ±100 for the full control effect
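In quantitative HTS format, infected erythrocytes bearing luciferase-reporter parasites were treated for a single generation at 37 C. Luminescence after adding detection reagent served as the growth measure.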
NS1 inh: inhibitors of influenza NS1 protein function; 0.4% of 270,000 active; AID 2326; Potency, µM (highest dose often 46.1 µM), inactives show at the top dose activity, positive = more growth; note: actives are rising curves; nearly all actives have a fitted effect of over 50% in size
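OD600 was taken as the measure of yeast growth restored by compound in an NS1-expressing S. cerevisiae strain. Cells had been washed out of glucose medium and diluted 1:100 into galactose -URA medium, pH 6.0.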
Starred values were filed as active, the others as inactive; [ ] = another dose, or the depositor's remark. Unless noted, calls come from the whole dose curve. Potency is the fitted concentration of half-maximal effect.

For CNCCCCOc1ccccc1Cc1ccccc1 the results were SARS PLP yeast 4%, Pf growth 96h 17µM* and Pf growth 48h 13µM*.
For O=C(Nc1ccccc1O)c1nc(Cl)ccc1Cl the results were SARS PLP yeast -5%, Pf growth 96h -4% and Pf growth 48h 40%.
C=CCN1C(=CCO)[C@H]2C[C@H]3[C@@H]1CC[C@@]31c3ccccc3N3C=C4[C@@H]5N(/C=C/2[C@H]31)c1ccccc1[C@]51CC[C@H]2[C@H]1C[C@@H]4/C(=C/CO)N2CC=C was read as Pf growth 96h -17%[12.8 µM] and Pf growth 48h 10%[12.8 µM].
Screening COc1ccc(S(=O)(=O)c2cnc3ccccc3n2)cc1 returned SARS PLP yeast 1%, Pf growth 96h 13µM* and Pf growth 48h inconclusive.
`COc1ccc(C[C@H]2CN3C(=NC[C@@H]3Cc3ccc(O)cc3)N2C[C@H](C)NC(=O)CCC2CCCCC2)cc1` gave SARS PLP yeast 0%, Pf growth 96h 0.93µM*, Pf growth 48h 2.1µM* and NS1 inh 3%.
CC(=O)Nc1ccc(C(=O)CSc2nc3ccccc3n2CC(=O)N2CCCC2)cc1 was read as SARS PLP yeast -1%, Pf growth 96h 3.7µM* and NS1 inh 3%.
Screening O=C(CC(=O)Nc1ccc(Cl)cc1)N/N=C\c1cccc(F)c1 returned SARS PLP yeast 2%, Pf growth 96h 10µM*, Pf growth 48h 2% and NS1 inh 7%.
For Cc1ccc(C(=O)NC(c2ccccc2)C(Cl)Cl)cc1 (stereo unspecified) the results were SARS PLP yeast -2%, Pf growth 96h inconclusive, Pf growth 48h 0% and NS1 inh -12%.
For O=C(Cc1csc(NC(=O)c2ccc(F)cc2)n1)NO the results were SARS PLP yeast 1%, Pf growth 96h 8.3µM* and Pf growth 48h inconclusive.
For CCc1ccc(CCC(=O)O)nc1 the results were NS1 inh -3%.
O=C(CSc1nnc(CCCN2C(=O)c3cccc4cccc(c34)C2=O)n1-c1ccccc1)N1CCCCC1 was read as SARS PLP yeast 4%, Pf growth 96h inconclusive, Pf growth 48h 12µM* and NS1 inh -5%.
For CC(C)CC(=O)NC(NC(=S)Nc1ccccc1)C(Cl)(Cl)Cl (stereo unspecified) the results were SARS PLP yeast -4%, Pf growth 96h 3%, Pf growth 48h 13µM* and NS1 inh -1%.
For O=C(CN(c1ccccc1)S(=O)(=O)c1ccc(F)cc1)NC1CCS(=O)(=O)C1 (stereo unspecified) the results were SARS PLP yeast 0%, Pf growth 96h 46% and Pf growth 48h 31%.
Cc1cccc(C(=O)Nc2ccc3c(c2)CC2(C(=O)N(C)C(=O)N(C)C2=O)C2CCCN32)c1 (stereo unspecified) was read as SARS PLP yeast -2%, Pf growth 96h 8.3µM*, Pf growth 48h inconclusive and NS1 inh 16%.
Cc1cc(C)n2c(nc3ccccc32)c1C(=O)NN was read as SARS PLP yeast -1%, Pf growth 96h inconclusive, Pf growth 48h -11% and NS1 inh 8%.
Screening O=C(O)CC1CCS(=O)(=O)C1 (stereo unspecified) returned SARS PLP yeast 3%, Pf growth 48h 19% and NS1 inh -2%.
For COc1ccc(N2C(=O)CSC2c2ccc([N+](=O)[O-])cc2)cc1 (stereo unspecified) the results were SARS PLP yeast 1%, Pf growth 96h 5.2µM* and NS1 inh 3%.
For CCOc1ccc(/C=C/C2=Cc3c(sc(NC(=O)CSc4n[nH]c(N)n4)c3C#N)C(C)(C)C2)cc1 the results were SARS PLP yeast 3%, Pf growth 96h 8.3µM*, Pf growth 48h 10µM* and NS1 inh 21%.
O=Cc1ccc2ccc3cccnc3c2n1 was read as SARS PLP yeast -4%, Pf growth 96h inconclusive, Pf growth 48h -18% and NS1 inh -58%.
For c1cnc2c(c1)ccc1cccnc12 the results were SARS PLP yeast 3%, Pf growth 96h 3.3µM*, Pf growth 48h 5.9µM* and NS1 inh -44%.
`CCC[C@@H]1Cc2ccccc2N1C(C)=O` gave SARS PLP yeast -27%, Pf growth 96h 37% and Pf growth 48h 20%.
For O=C(CCSc1nc(-c2ccco2)cc(C(F)(F)F)n1)N1CCCc2ccccc21 the results were SARS PLP yeast -16%, Pf growth 48h 15µM* and NS1 inh -35%.
For COc1ccc2c(c1OC)C(=O)N1N=C(c3ccc(-c4ccccc4)cc3)CC21 (stereo unspecified) the results were SARS PLP yeast -2%, Pf growth 96h inconclusive and Pf growth 48h inconclusive.
Screening CCOc1ccc(-c2csc(NC(=O)CSC3=NC(=O)CN3C(C)=O)n2)c2ccccc12 returned SARS PLP yeast 4%, Pf growth 96h 10µM*, Pf growth 48h inconclusive and NS1 inh inconclusive.
For CSc1nnc2c(n1)[nH]c1c(C)cccc12 the results were SARS PLP yeast 4%, Pf growth 96h 5.2µM*, Pf growth 48h 8.3µM* and NS1 inh -60%.
Screening O=C(NCc1ccc(Cl)cc1)C1CC(O)CN1S(=O)(=O)c1ccc(Cl)cc1 (stereo unspecified) returned SARS PLP yeast 1%, Pf growth 96h 2%, Pf growth 48h -1% and NS1 inh 1%.
`Cc1ccc2c(c1)C(c1ccncc1)=NNC(c1cccnc1)=N2` gave SARS PLP yeast -1%, Pf growth 96h inconclusive, Pf growth 48h -7% and NS1 inh 2%.
For COC(=O)C1=C(C(=O)OC)[C@@H]2Nc3ccccc3[C@@]23C[C@@H](C(=O)OC)N(C(C)=O)C3=N1 the results were SARS PLP yeast 0%, Pf growth 96h 51%, Pf growth 48h 37% and NS1 inh 2%.
CCc1cc2c(s1)N(CC(=O)OC)C(=O)CN=C2c1ccccc1OC was read as SARS PLP yeast 0%, Pf growth 96h 8.3µM*, Pf growth 48h 7% and NS1 inh -13%.
For CCCCc1cc(=O)oc2cc(C)cc(OCC(=O)NCc3cccnc3)c12 the results were SARS PLP yeast 1%, Pf growth 96h 9.3µM*, Pf growth 48h 10µM* and NS1 inh -17%.
`CC12CCC(C(=O)Nc3ccccc3)(C/C1=N\O)C2(C)C` (stereo unspecified) gave SARS PLP yeast 2%, Pf growth 96h -1%, Pf growth 48h inconclusive and NS1 inh 6%.
O=C(Nc1ccncc1)C1CCCN(S(=O)(=O)c2cccc3cccnc23)C1 (stereo unspecified) was read as SARS PLP yeast -4%, Pf growth 96h 5.9µM*, Pf growth 48h -11% and NS1 inh -2%.
`Cc1ccc(-n2nc3c(=O)n(CC(=O)NCCCc4ccccc4)nc(C)c3c2C)cc1` gave SARS PLP yeast -5%, Pf growth 96h inconclusive, Pf growth 48h 13% and NS1 inh 8%.
For COc1ccccc1-n1c(SCC(=O)Nc2cccc(C)c2)nc2c(c1=O)SCC2 the results were SARS PLP yeast 5%, Pf growth 96h 10µM* and NS1 inh 13%.
CC1=NN(C(N)=S)C(=O)C1N=Nc1cccc(C)c1 (stereo unspecified) was read as SARS PLP yeast 1%, Pf growth 96h inconclusive, Pf growth 48h 12µM* and NS1 inh -55%.
